Source: PubChem (several laboratories)
NRP1-CendR mod: NRP-1/CendR interaction modulation; 360,000 tested, 0.85% active; FAM-RPARPAR peptide binding to NRP-1, fluorescence polarization; inhibition, % at 25 µM; O14786; AID 602438;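 active means inhibition or corrected inhibition above about 18%, plus a signal ratio from 0.5 to 1.5, limit read from the data, passing the limit was not always enough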
A3A deaminase: human APOBEC3A DNA deaminase inhibition; P31941; recombinant A3A, FAM/TAMRA ssDNA deamination fluorescence; inhibition, % at 20 µM; 330,000 tested, 0.41% active; AID 493011;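 active means at least 40% inhibition at 20 µM here, with at most 30% in a related deaminase screen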;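 further: plate controls were A3A with DMSO for no effect and wells lacking A3A enzyme for full effect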
Target sequence (P31941 whole entry, looked up): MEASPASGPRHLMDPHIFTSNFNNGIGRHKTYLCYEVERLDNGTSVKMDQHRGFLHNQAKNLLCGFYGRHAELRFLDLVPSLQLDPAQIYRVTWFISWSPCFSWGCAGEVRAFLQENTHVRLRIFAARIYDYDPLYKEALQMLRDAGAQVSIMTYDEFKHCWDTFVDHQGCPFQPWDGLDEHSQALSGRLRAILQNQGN
A3G deaminase: APOBEC3G (human) deaminase inhibition. recombinant A3G, ssDNA deamination FAM/TAMRA fluorescence. inhibition, % at 20 µM. 330,000 tested, 0.28% active;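 active means inhibition of at least 40% at 20 µM, with no more than 30% in the related APOBEC3A deaminase screen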;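 further: plate controls were DMSO wells with A3G for no effect and wells lacking A3G enzyme for full effect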
Target sequence (Q9HC16 whole entry, looked up): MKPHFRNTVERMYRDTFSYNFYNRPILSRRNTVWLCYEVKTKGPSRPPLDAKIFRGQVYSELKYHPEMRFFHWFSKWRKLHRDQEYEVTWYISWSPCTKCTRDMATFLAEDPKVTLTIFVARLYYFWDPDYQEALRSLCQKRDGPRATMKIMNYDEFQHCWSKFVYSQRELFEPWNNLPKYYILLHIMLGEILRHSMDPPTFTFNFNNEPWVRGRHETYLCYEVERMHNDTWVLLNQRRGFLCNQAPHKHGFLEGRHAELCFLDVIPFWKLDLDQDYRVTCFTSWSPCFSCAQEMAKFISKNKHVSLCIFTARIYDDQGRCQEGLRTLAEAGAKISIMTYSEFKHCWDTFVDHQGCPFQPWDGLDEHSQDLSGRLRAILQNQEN
VLA-4 inh: inhibition in a human VLA-4 binding assay. P13612. VLA-4 expressing cells, ligand binding flow cytometry. inhibition, % (about 7 µM as worked out from the volumes in the protocol). 330,000 tested, 0.2% active; in the data active means inhibition above about 50%
beta cell repl: inducers of beta-cell replication in MIN6 cells | proliferation, % at 10 µM | MIN6 cells proliferation, ATPlite luminescence, 48 h; cells starved in 0.2% serum; 100% = growth in 10% serum | 330,000 tested, 0.29% active | AID 2380;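 active means compounds whose signal lies at least 3.5 SD above the mean of all wells on their plate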;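 further: 0% = DMSO-treated cells in low-serum medium and 100% = 10% serum control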
APOBEC3A confirm: confirmation of human APOBEC3A DNA deaminase inhibitors. shares compounds with A3A deaminase. recombinant A3A, ssDNA deaminase UDG fluorescence assay. inhibition, % at 20 µM. 1,400 tested, 63% active. AID 493151;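 active means inhibition reaching a set limit, 80% of the first screen's cutoff, at 20 µM in any replicate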;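 further: plate controls were DMSO wells with A3A for no effect and wells lacking A3A enzyme for full effect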
UDG ctr A3A: UDG inhibition in APOBEC3A counter-screen; shares compounds with A3A deaminase; UDG counterscreen, FAM/TAMRA uracil oligo fluorescence; inhibition, % at 20 µM; 1,000 tested, under 10 active; call rule not given here
The depositor's hits bear a star; nt = not tested or not shown. Rows were chosen to be rich in hits. Some 1.8% of all compounds tested hit in one or more screens of this group.

SMILES	NRP1-CendR mod	A3A deaminase	A3G deaminase	VLA-4 inh	beta cell repl	APOBEC3A confirm	UDG ctr A3A
O=C(NCC1COc2ccccc2O1)c1cc(S(=O)(=O)N2CCOCC2)c(Cl)cc1Cl (centres undefined)	0	42*	4	nt	0	1	nt
CCN1C(N(C)CCc2cccs2)=N[C@@H](c2ccccc2)C(C(=O)OC)=C1C	-26	52*	22	14	-4	52*	-2
CC1=C(C(=O)N2CCCCCC2)CC(CC(=O)NCCc2ccccn2)C(=O)N1CCC1=CCCCC1 (centres undefined)	-21	nt	nt	nt	nt	nt	nt
Cc1ccccc1-c1cc2nc(NCc3ccccc3)n(C)c(=O)c2s1	15	nt	nt	nt	nt	nt	nt
COc1cccc(OCc2cc(C(=O)N3CCN(C(C)=O)CC3)no2)c1	12	-6	-8	5	1	nt	nt
COc1ccc(S(=O)(=O)N2CCOCC2)cc1NC(=O)COC(=O)C1CC1C (centres undefined)	4	3	-1	2	-1	nt	nt
Cc1c2cccn2cc[n+]1C	-4	42*	21	1	0	78*	1
CCN1CCN(S(=O)(=O)c2ccc(Cl)c(C(=O)N(C)CC(=O)Nc3c(C)cccc3C)c2)CC1	1	nt	nt	nt	nt	nt	nt
Cc1ccc(NC(=O)CCOc2ccccc2C)cc1C	8	0	-1	21	0	nt	nt
Cc1ccc(-c2c(C(=O)N/N=C/c3ccco3)nnn2-c2nonc2N)cc1	9	61*	4	-6	-2	-2	nt
COc1cc(/C=C/c2cc[n+](C)cc2)ccc1OCC(=O)Nc1ccc(Cl)c(Cl)c1	-16	81*	13	-2	-3	78*	4
CCOC(=O)C1CCN(C(=O)Cc2cccc3ccccc23)CC1	5	40*	6	-8	0	58*	1
COc1ccc(S(=O)(=O)N2CCOCC2)cc1NC(=O)C1COc2ccccc2O1 (centres undefined)	9	1	0	-8	-5	nt	nt
Cc1c(C(=O)N2CCCC2)sc(NC(=O)c2ccc(Cl)cc2)c1C#N	3	0	0	-10	-3	nt	nt
CN(c1ccccc1C(=O)N1CCN(c2cccc(Cl)c2)CC1)S(C)(=O)=O	3	4	-3	3	0	nt	nt
Cc1nc2ccc(NC(=O)C3COc4ccccc4O3)cc2s1 (centres undefined)	8	49*	16	21	1	60*	2
O=C(Cc1noc2ccccc12)Nc1ccc2ccccc2c1	-15	47*	-4	3	0	-33	8
COc1ccc([N+](=O)[O-])cc1NC(=O)c1cccs1	-5	2	-2	4	0	nt	nt
Cc1ccc(S(=O)(=O)/N=C2/NC(=O)/C(=C/c3ccc(Br)o3)S2)cc1	-117	52*	-6	-8	0	-5	1
Cc1c(Cl)cnc(NC(=O)COC(=O)CNC(=O)c2ccccc2)c1Cl	-8	7	9	-5	-1	nt	nt
C/C(CCc1ccccc1)=N\NC(=S)NCCc1ccccc1	8	-6	-5	8	-6	nt	nt
CCN1C(=NCc2ccc(OC)cc2)N[C@@H](c2ccccc2)[C@H](C(=O)OC)[C@H]1C	18	41*	8	-20	4	56*	-2
CC(=C/c1ccccc1)/C=N/n1c(-c2ccco2)n[nH]c1=S	-18	-3	15	0	2	nt	nt
O=C(CCC1CCCCC1)NCc1ccccn1	6	2	-3	-4	0	nt	nt
CC1(C)CN(c2cccc(-c3ccnc4ncnn34)c2)C1=O	1	54*	-8	15	-2	-8	-2
SMILES	NRP1-CendR mod	A3A deaminase	A3G deaminase	VLA-4 inh	beta cell repl	APOBEC3A confirm	UDG ctr A3A
CCN1CCN(c2ccc(S(=O)(=O)N3CCCCC3)cc2NC(=O)c2cccc(C(F)(F)F)c2)CC1	-2	57*	18	-2	-8	51*	0
Cc1ccc(NC(=O)c2cc([N+](=O)[O-])ccc2N2CCOCC2)cc1S(=O)(=O)N1CCOCC1	-13	42*	5	12	3	2	nt
O=S(=O)(c1ccc(=S)[nH]c1)N1CCN(Cc2ccccc2)CC1	-6	-1	-4	-4	-6	nt	nt
CC(=O)OCC[n+]1c(C)n(-c2ccccc2)c2ccc(Cl)cc21	-12	42*	11	6	2	84*	-3
CCn1cc(-c2cc(C(F)(F)F)n3nc(C(=O)O)cc3n2)c(C)n1	7	54*	-11	3	-1	29*	-32
CC(C)Oc1cc(F)ccc1-c1cc(C(=O)NCCCn2ccnc2)[nH]n1	1	nt	nt	nt	nt	nt	nt
CCN1CCN(c2ccc(S(=O)(=O)N3CCCCC3)cc2NC(=O)Cc2ccccc2)CC1	-11	57*	11	19	-4	64*	-2
OC[C@@H]1CN(Cc2cccnc2)C[C@H](n2cnc3c(N4CCCC4)ncnc32)O1	-6	nt	nt	nt	nt	nt	nt
CCCc1n(CC(O)COCc2ccccc2)c2ccccc2[n+]1C (centres undefined)	-11	58*	8	-16	4	69*	-2
O=C(COc1ccc(Cl)cc1)OCC(=O)N1CCCC1	4	55*	-4	15	0	-1	3
Cc1ccc(OCC(=O)Nc2ccc(S(=O)(=O)N(C)C3CCN(C)CC3)cc2)c(C)c1	4	43*	16	3	-2	55*	-3
Cc1ccc(Nc2nc(C)c(CCC(C)C)c(=O)[nH]2)cc1	5	-4	-4	7	0	nt	nt
CCCn1nnnc1SCC(=O)N1CCCC1	-4	-5	-8	11	-1	nt	nt
C[N+]1(CC(O)c2ccccc2)CCCCCC1 (centres undefined)	5	69*	24	4	0	64*	3
COc1ccc(C(=O)NC2CCN(CC(=O)N3CCCCC3)CC2)cc1	9	41*	4	3	4	6	nt
O=C(COC(=O)/C=C/c1ccc2ccccc2n1)NNC(=O)c1ccccc1	-60	nt	nt	nt	nt	nt	nt
C/C(N)=C(/C#N)C(=O)CSc1nc2ccccc2c(=O)n1Cc1ccc(F)cc1	3	47*	15	1	-5	26	nt
Cc1ccc(CCNS(=O)(=O)c2ccc3c(c2)C(C)(C)C(=O)N3C)cc1	-4	2	5	-24	-2	nt	nt
O=C(CCNC(=O)N1CC(=O)Nc2ccccc21)Nc1ccc(Cl)cc1	8	2	-2	-95	-4	nt	nt
